In PubChem BioAssay (NCI):
About 83,000 compounds went through this panel and 20% of them were active in at least one assay; those are over-represented in the sample as a whole.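 Method: cells in 96-well plates; compound added at one concentration; 48 h incubation; percent growth measured; values under 10 scored active.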 The source made the active and inactive calls.

Legend:
Assay in all cases: NCI-60 one-dose screen, 48 h (100 = growth as untreated, 0 = no growth, -100 = all killed)
Settings in all cases: 10 µM unless noted
[1] = tested on: HT29 colon
[2] = tested on: SNB-75 CNS
[3] = tested on: SNB-19 CNS
[4] = tested on: U251 CNS
[5] = tested on: SK-MEL-5 melanoma
[6] = tested on: UACC-62 melanoma
[7] = tested on: LOX IMVI melanoma
[8] = tested on: SK-MEL-28 melanoma
[9] = tested on: SK-MEL-2 melanoma
[10] = tested on: PC-3 prostate

Measured: growth

Cc1ccc(C=C2C(Cl)=C(Cl)C(Cl)=C2Cl)cc1
active: [1] 8.19% | [2] -11.6% | [3] -78.3% | [4] -86.3% | [5] -94.4% | [6] -73.6% | [7] -88.7% | [8] -87.8%

O=C1OC(c2ccc(-c3ccccc3)cc2)=C/C1=C/c1cccs1
inactive: [1] 125% | [2] 95.7% | [3] 131% | [4] 100% | [5] 78.2% | [6] 74.6% | [7] 99.4% | [8] 102%

c1ccc(-n2nnnc2-c2cccc3ccccc23)cc1
inactive: [3] 36.7% | [4] 19.5% | [5] 22.2% | [6] 31.6% | [7] 18.6% | [8] 56.5% | [9] 23.8%
active: [1] -1.01% | [2] -7.18%

COc1ccc(-c2cn(-c3ccccc3)c(-c3ccccc3)n2)cc1OC
inactive: [1] 19.4% | [2] 95.9% | [3] 117% | [4] 29.2% | [5] 74.5% | [6] 62.4% | [7] 14.5% | [8] 102%

CN(CC(=O)Nc1nc2ccccc2[nH]1)S(=O)(=O)c1ccc(Cl)cc1
inactive: [1] 64.7% | [2] 101% | [3] 92.4% | [4] 78.9% | [5] 84.1% | [6] 66.9% | [7] 64.7% | [8] 121% | [9] 53.7%

Cc1nn(-c2ccccc2)c2c1oc(=O)c1cc(Cl)ccc12
inactive: [1] 101% | [2] 83.7% | [3] 99.2% | [4] 105% | [5] 110% | [6] 92.3% | [7] 105% | [8] 140%

CCN1C(=O)c2ccc3c4c(ccc(c24)C1=O)C(=O)N(CCCNCc1ccccc1OC)C3=O
active: [1] -48.8% | [2] -71.5% | [3] -64.1% | [4] -86.3% | [10] 0.702% | [6] -88.3% | [8] 3.31%

O=C1c2ccccc2-c2c1nc1ccccc1[n+]2[O-]
inactive: [1] 105% | [2] 103% | [3] 103% | [4] 103% | [10] 99.4% | [6] 105% | [8] 113% | [9] 107%

COc1cccc(-c2nnc(N)o2)c1
inactive: [1] 100% | [2] 106% | [3] 102% | [4] 97.8% | [5] 99.3% | [6] 99.5% | [7] 94.7% | [8] 104% | [9] 107%

CCCCCCC/C(=N\N=C(N)N)c1ccc(O)cc1
inactive: [2] 81.6% | [3] 37.1% | [4] 30.7% | [10] 24.6% | [6] 51.4% | [7] 31.4% | [8] 60.4% | [9] 48.3%
active: [1] 3.57%

O=C(/C=C/c1cc2ccccc2[nH]c1=O)c1ccc(Cl)cc1
active: [1] 6.1% | [7] -69.2%
inactive: [2] 16.8% | [3] 47.6% | [4] 24.8% | [5] 56.2% | [6] 31.4% | [8] 80.1% | [9] 18.8%

CCCCCCCC/C=C/CCCCCCCC1=NC(C)(C)CN1CC(C)O (centres undefined)
inactive: [2] 32% | [3] 72.3% | [5] 53.3% | [8] 53.2% | [9] 33%
active: [1] -64.8% | [4] -17% | [6] 3.95% | [7] -99.4%

COc1ccc(-c2nn(-c3ccccc3)cc2/C=C2\SC(=S)N(CCc3ccc(O)cc3)C2=O)cc1
inactive: [1] 101% | [2] 81% | [3] 93.6% | [4] 90.5% | [5] 88.1% | [6] 60.3% | [7] 72.9% | [8] 98.6% | [9] 95%

Cc1cc(NC(=O)Nc2cccc3ccccc23)no1
inactive: [1] 108% | [2] 91.4% | [3] 105% | [4] 93.6% | [5] 99% | [6] 90.6% | [7] 95.9% | [8] 116% | [9] 101%

C/C(=C\CCc1ccoc1)CC/C=C(\C)CCCN1CCC(CO)CC1
inactive: [2] 36.4% | [3] 76.2% | [4] 40% | [10] 57.8% | [8] 56.3%
active: [1] 6.48% | [6] -63.3%

CCCCn1c(Cc2ccc(Cl)cc2)nc2cc(OC)c(OC)cc2c1=O
inactive: [1] 107% | [2] 104% | [3] 150% | [4] 88.5% | [5] 41% | [6] 52.5% | [7] 79.9% | [8] 116%

CCCc1nn(C)c2c(=O)[nH]c(-c3cc(S(=O)(=O)N4CCN(C)CC4)ccc3OCC)nc12
inactive: [1] 99.1% | [2] 104% | [3] 103% | [4] 94.5% | [10] 91.1% | [6] 99.9% | [7] 93.9% | [8] 116% | [9] 96.6%

COc1cc2c(c(OC)c1OC)CCc1cnoc1-2
inactive: [1] 99.4% | [2] 71.7% | [3] 97% | [4] 98.7% | [5] 100% | [6] 98.9% | [7] 92.1% | [8] 123% | [9] 119%

NC(=O)c1ncn([C@@H]2O[C@H](CO)[C@@H](O)[C@H]2O)n1
inactive: [1] 52.5% | [2] 92.2% | [3] 96.2% | [4] 94.7% | [10] 86% | [6] 104% | [7] 84.2% | [8] 115% | [9] 103%

CCCCN(CCCC)CCCOC(=O)c1ccc(N)cc1
inactive: [1] 31.4% | [2] 39.1% | [3] 88.7% | [4] 58.5% | [10] 97.1% | [6] 92.3% | [7] 64.2% | [8] 57.5% | [9] 85.1%

CN1CCCC1c1cccnc1 (centres undefined)
active: [9] -0.647%
inactive: [1] 115% | [2] 99.7% | [3] 105% | [4] 97.1% | [5] 87.7% | [6] 94.1% | [7] 100% | [8] 101%

COc1ccc(-c2cc(C(=O)Nc3nc4cc(C)c(C)cc4s3)nc3cc(-c4ccccc4)nn23)cc1OC
inactive: [1] 93.1% | [2] 87.9% | [3] 108% | [4] 111% | [5] 110% | [6] 107% | [7] 95.1% | [8] 94.4% | [9] 113%

O=C1c2ccccc2C(=O)c2c1cccc2-n1nnc2ccccc21
inactive: [1] 106% | [2] 90.8% | [3] 104% | [4] 99.8% | [5] 112% | [6] 103% | [7] 100% | [8] 118% | [9] 79.3%

NC(=O)N/N=C/c1ccc(Br)o1
inactive: [1] 102% | [2] 105% | [3] 111% | [4] 106% | [5] 101% | [6] 104% | [7] 94.2% | [8] 105% | [9] 99.6%

Oc1[nH]c2ccc(Cl)cc2c1/C=c1/ccc2c(c1)N=C(c1ccc(C(F)(F)F)cc1)N=2
inactive: [1] 42.2% | [2] 15.8% | [3] 77% | [4] 49.8% | [5] 63.4% | [6] 61.6% | [7] 34.2% | [8] 45.8% | [9] 63.3%

O=Nc1ccc(O)c(=O)cc1
inactive: [2] 63.3% | [3] 102% | [4] 14.6% | [5] 79.8% | [6] 34.9% | [8] 55.9% | [9] 71.4%
active: [1] 4.07% | [7] -4.94%

O=C1/C(=C/c2ccc3cccc(Cl)c3n2)SC(=S)N1CCc1ccc(O)cc1
inactive: [1] 107% | [2] 50.7% | [3] 97.5% | [4] 94% | [5] 95.8% | [6] 68.4% | [7] 80.7% | [8] 108% | [9] 101%

Cn1cc(-c2csc(-c3cn(C)c4ncccc34)n2)c2cc(F)cnc21
inactive: [1] 69.8% | [2] 75.2% | [3] 83.3% | [4] 82.4% | [5] 60.6% | [6] 65.3% | [7] 72.4% | [8] 83.8% | [9] 98.7%

O=C(CCc1nnc2sc(-c3ccc(Cl)cc3Cl)nn12)c1nc2ccccc2[nH]1
active: [1] -12.9% | [2] -45.8% | [3] 7.75% | [4] -83.1% | [5] -70.2% | [6] -85.1% | [7] -58% | [8] -60.1% | [9] -68.9%

Cc1nn(-c2ccccc2)c2nc3c(nc12)C(=O)CCC3
inactive: [1] 99% | [2] 98.2% | [3] 104% | [4] 102% | [5] 88.3% | [6] 86.3% | [7] 90.3% | [8] 114% | [9] 90%

CC(=O)c1cc(C(=O)c2ccc3c(c2)Sc2ccccc2N3)c2c(C)cc(C)cn12
inactive: [3] 36.5% | [4] 14.6% | [6] 23.1% | [7] 16.6% | [8] 40.4% | [9] 26.3%
active: [1] -15% | [2] -2.02% | [5] -36.5%
